Screening results deposited in PubChem BioAssay by University of Kansas High Throughput Screening Laboratory.
Pf apPOL inh – Pf-apPOL DNA polymerase inhibition | inhibition, % at 10 µM | 210,000 compounds, 0.25% hits | AID 1794808 | Recombinant Pf-apPOL, molecular beacon fluorescence, 1.5 h
mHTT CaM bind – disrupts binding of mutant huntingtin to calmodulin; 190,000 compounds, 3.6% hits; inhibition, % at 15 µM; P42858; AlphaScreen His-mHTT/GST-CaM binding, luminescence;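 note: 0% = both proteins with DMSO and 100% = one protein alone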
Active calls of the source: *; . = not tested or not shown. An excerpt weighted towards active compounds, which were near 3.5% of everything screened. Cut-off read from the data, not from the text of the source: active = inhibition above about 50%; inactive = the rest.

SMILES	Pf apPOL inh	mHTT CaM bind
Cc1nc(Cn2cccc2C(=O)Nc2cc(Cl)ccc2C)no1	-3.5	-7.3
O=C1NC(=Nc2ccccc2Cl)S/C1=C/c1ccccc1F	-1.6	66.0*
O=C(c1cnccn1)N1CCN(c2cc(-n3cccn3)ncn2)CC1	-0.2	-10.0
COc1ccccc1Nc1cc(C(F)(F)F)nc2c(OC)ccc(OC)c12	6.3	69.0*
Cc1cccc(Nc2nc(-c3ccccn3)cs2)c1	-1.0	97.0*
CC(C)c1ccc(-c2ccnc3c(C(=O)NCc4ccccn4)cnn23)cc1	-23.3	-4.7
O=C(CN1C(=O)C(c2ccccc2)=NC12CCCC2)Nc1cccc(Cl)c1	-1.2	73.6*
Cc1ccc(-c2cn3cc(C(=O)NC(C)c4cccnc4)ccc3n2)cc1 (stereo not drawn)	0.5	51.4*
Cc1cc(C2CCCN2C(=O)Cn2nc(C(F)(F)F)c3c2CCCC3)on1 (stereo not drawn)	0.6	-6.3
Cc1ccc(S(=O)(=O)N(CC(=O)Nc2cccc(F)c2)c2ccccc2Cl)cc1	-3.5	-2.7
CS(=O)(=O)c1nsc(S(C)(=O)=O)c1C#N	-11.0	-4.0
O=C(NCCN1CCCCC1)C1Cc2cc(C(F)(F)F)ccc2N2CCOCC12 (stereo not drawn)	-4.0	30.8
CCOCCSC1=C(C#N)C(c2ccc(Cl)cc2)C(C(C)=O)=C(C)N1 (stereo not drawn)	-2.4	-15.2
COc1cccc(C=C2Oc3cc(OS(=O)(=O)c4ccc(C)cc4)ccc3C2=O)c1OC	-1.8	6.6
O=C(Cc1csc(NC(=O)c2cnccn2)n1)Nc1nc(-c2cccnc2)cs1	55.0*	99.5*
O=C1NC(=Nc2ccccc2Cl)S/C1=C\c1cccc([N+](=O)[O-])c1O	5.8	44.0
O=C1CCCC2=C1C(c1ccc(Br)cc1)C1C(=O)c3ccccc3C1=N2 (stereo not drawn)	-0.6	69.0*
CCn1ccc2oc(C)c(C(=O)N3CCN(c4cccc(Cl)c4)CC3)c2c1=O	2.9	93.7*
COc1ccccc1C1CC(c2cc(Cl)ccc2O)=NN1 (stereo not drawn)	-7.4	47.0
CCn1cc(C2=CCN(S(=O)(=O)c3c(C)c(C)cc(C)c3C)CC2)c2cccnc21	-0.8	29.3
CC(C)(C)C(=O)C(C#N)=CNc1cccc2nsnc12	-9.3	.
COc1cccc(-n2cc(C(=O)O)nn2)c1	-1.3	-3.6
COCCNC(=O)c1cc(Sc2cccc(Cl)c2)nc2ccccc12	-15.8	16.0
COc1cc2nc(C)sc2cc1OC	-2.7	-6.1
COc1ccc(OC)c(CNc2cc([N+](=O)[O-])ccc2OC)c1	22.5	-3.3
SMILES	Pf apPOL inh	mHTT CaM bind
C=CCNc1nc(Nc2ccc(I)cc2C)nc(OCC)n1	0.3	-6.0
Cc1ccccc1-n1nc2c(c1NC(=O)c1ccc([N+](=O)[O-])cc1)CSC2	2.9	84.0*
CN(C)C1=NS(=O)(=O)c2ccccc21	-2.0	-2.5
O=C(Cc1ccc(F)cc1)N(CCCn1ccnc1)c1nc2c(Cl)cccc2s1	3.9	90.8*
Cc1ccc2c(c1)/C(=C/c1ccc3c(c1)OCO3)c1cccnc1-2	-4.0	52.2*
O=C(CN1CCCCCC1)Nc1ccc(S(=O)(=O)Nc2nccs2)cc1	8.8	-9.5
Cc1ccc(C2=NNC(C)(CC(=O)Nc3ccccc3)S2)cc1 (stereo not drawn)	0.8	72.0*
O=C(CSc1nc2[nH]ncc2c(=O)n1-c1ccc(Cl)cc1Cl)NCc1ccccc1	-4.9	4.0
CCCc1cc(=O)n2[nH]c(Cc3ccccc3)c(-c3ccccc3OC)c2n1	1.9	0.1
COc1cccc(CN2CCc3c(cc(C(=O)N(C)C)n3C)C2)c1	-3.2	10.1
CCc1ccc(NC(=O)CSc2nc3c(c(=O)n2-c2ccc(Cl)cc2)SCC3)cc1	99.4*	19.0
COc1ccc(NC(=O)N2CC3CCCN3c3ccccc32)cc1 (stereo not drawn)	1.1	62.3*
COc1ccc2c(c1)C(C)(C)C1(C=Cc3cc([N+](=O)[O-])cc(OC)c3O1)N2C (stereo not drawn)	2.7	61.0*
COc1ccc(-c2oc(NC(=O)C(F)(F)F)c(C#N)c2-c2ccc(OC)cc2)cc1	-0.1	63.0*
O=C(c1ccccn1)N1CCCC2(C1)Nc1ccccc1NC2=NCc1ccccc1 (stereo not drawn)	-9.0	45.0
O=C(C=Cc1ccccc1)N1CCC2(CCc3ccccc3O2)CC1	-6.9	14.7
CCOc1ccc(C(O)=C2C(=O)C(=O)N(c3nnc(C)s3)C2c2ccc([N+](=O)[O-])cc2)cc1 (stereo not drawn)	6.8	17.0
